From the supplement of paper PMC10849652
Targets with a hit are over-represented here; the source holds about 7,900 in all. About 0.6% of all pairs of compound and target were hits.

compound: C#Cc1cccc(Nc2ncnc3cc(OCCOC)c(OCCOC)cc23)c1 [erlotinib]; assay: log2 fold change, soluble protein after heating vs DMSO (PISA); higher = thermal stabilisation; K562 cells, 10 uM, 30 min; active = over 0.2 and 3.5 SD of the protein, either way, in both replicates (recomputed)
In short: (§1)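 Aliquots of K562 cells (2×10^6 cells/mL) treated with 10 μM compound for 30 min were heated for 3 min over 48°C-58°C. After pooling and extraction in PBS with 0.5% NP-40 at 4°C, soluble protein from a 21,000xg, 90 min spin was quantified by TMTpro 16plex LC-MS/MS with channel sums equalised. Thermal stability is expressed against control samples, from duplicates, as a log2 fold change.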

Sequence of UniProt P53367 (P53367 whole entry, looked up): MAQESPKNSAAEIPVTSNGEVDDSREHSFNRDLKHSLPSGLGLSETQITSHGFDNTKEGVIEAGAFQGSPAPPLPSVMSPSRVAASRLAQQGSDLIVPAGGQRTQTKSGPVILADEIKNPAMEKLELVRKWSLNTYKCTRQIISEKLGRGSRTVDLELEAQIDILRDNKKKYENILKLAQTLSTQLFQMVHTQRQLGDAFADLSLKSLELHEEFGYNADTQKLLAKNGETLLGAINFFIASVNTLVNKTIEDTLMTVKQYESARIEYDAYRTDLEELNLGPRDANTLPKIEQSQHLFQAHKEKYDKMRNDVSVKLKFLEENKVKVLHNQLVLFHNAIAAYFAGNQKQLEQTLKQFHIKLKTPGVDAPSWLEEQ
Sequence of UniProt Q14137 (Q14137 whole entry, looked up): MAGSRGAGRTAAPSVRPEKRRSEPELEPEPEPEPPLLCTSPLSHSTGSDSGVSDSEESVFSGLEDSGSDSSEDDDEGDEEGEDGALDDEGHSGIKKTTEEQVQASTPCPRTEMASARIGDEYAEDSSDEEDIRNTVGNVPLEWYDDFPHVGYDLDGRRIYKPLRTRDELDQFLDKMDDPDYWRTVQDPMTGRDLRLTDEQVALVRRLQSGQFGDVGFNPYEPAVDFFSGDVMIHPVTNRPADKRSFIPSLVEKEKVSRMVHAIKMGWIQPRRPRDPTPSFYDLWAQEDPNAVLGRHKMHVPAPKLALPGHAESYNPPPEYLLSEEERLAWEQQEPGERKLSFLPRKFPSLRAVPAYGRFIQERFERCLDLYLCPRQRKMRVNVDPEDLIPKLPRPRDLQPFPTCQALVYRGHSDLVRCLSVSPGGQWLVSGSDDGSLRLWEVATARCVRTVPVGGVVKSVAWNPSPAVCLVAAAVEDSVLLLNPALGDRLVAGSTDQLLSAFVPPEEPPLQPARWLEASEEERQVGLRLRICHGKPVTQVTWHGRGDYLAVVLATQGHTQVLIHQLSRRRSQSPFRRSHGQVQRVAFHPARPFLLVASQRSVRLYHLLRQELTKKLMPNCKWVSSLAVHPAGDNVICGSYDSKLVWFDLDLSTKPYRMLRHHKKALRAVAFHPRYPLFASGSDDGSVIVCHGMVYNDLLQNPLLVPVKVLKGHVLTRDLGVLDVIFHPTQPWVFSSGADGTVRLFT
Sequence of UniProt Q9Y673 (Q9Y673 whole entry, looked up): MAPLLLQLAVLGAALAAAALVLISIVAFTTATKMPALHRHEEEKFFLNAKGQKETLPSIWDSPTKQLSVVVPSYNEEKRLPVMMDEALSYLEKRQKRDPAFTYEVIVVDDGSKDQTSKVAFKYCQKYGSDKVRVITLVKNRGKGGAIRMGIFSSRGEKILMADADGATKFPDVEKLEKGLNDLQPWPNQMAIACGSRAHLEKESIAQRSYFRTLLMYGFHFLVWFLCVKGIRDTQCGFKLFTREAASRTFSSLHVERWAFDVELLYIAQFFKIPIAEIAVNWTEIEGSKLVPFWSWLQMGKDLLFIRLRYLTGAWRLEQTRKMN
Sequence of UniProt Q9ULX6 (Q9ULX6 whole entry, looked up): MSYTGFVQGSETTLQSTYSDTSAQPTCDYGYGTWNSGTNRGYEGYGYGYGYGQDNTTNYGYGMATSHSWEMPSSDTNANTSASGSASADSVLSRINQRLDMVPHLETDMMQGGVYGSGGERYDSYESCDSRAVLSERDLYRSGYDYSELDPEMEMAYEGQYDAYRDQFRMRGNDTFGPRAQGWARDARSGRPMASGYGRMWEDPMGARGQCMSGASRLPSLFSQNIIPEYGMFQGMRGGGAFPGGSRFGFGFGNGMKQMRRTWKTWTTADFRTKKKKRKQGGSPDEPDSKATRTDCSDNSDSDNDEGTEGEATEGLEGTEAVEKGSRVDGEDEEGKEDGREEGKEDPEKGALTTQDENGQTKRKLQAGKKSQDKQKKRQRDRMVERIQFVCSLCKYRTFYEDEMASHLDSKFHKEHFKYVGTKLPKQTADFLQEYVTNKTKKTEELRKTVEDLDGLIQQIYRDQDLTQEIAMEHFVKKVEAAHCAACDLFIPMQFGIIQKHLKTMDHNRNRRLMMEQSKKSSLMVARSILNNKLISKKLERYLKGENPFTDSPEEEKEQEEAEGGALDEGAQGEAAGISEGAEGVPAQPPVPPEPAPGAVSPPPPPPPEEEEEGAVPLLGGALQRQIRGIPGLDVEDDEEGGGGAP
Sequence of UniProt Q9H8Y5 (Q9H8Y5 whole entry, looked up): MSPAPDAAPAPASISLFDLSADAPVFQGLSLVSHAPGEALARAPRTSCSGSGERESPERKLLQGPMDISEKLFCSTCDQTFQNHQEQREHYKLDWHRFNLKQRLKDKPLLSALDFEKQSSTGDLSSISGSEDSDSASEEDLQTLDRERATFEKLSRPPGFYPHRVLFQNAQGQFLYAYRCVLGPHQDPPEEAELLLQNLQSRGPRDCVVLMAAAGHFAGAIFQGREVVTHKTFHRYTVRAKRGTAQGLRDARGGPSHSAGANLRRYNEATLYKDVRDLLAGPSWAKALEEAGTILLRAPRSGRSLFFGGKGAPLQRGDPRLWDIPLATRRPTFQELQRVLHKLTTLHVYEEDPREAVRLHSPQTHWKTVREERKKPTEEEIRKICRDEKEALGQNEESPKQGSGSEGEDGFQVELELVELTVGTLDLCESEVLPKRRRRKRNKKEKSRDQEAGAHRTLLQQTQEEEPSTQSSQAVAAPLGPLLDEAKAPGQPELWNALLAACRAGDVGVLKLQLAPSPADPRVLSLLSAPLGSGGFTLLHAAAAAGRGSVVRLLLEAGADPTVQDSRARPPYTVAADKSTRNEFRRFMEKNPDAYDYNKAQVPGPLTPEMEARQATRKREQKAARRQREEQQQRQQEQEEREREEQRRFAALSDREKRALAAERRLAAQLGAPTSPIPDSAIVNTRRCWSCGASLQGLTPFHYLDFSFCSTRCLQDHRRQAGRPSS
Sequence of UniProt P31749 (P31749 whole entry, looked up): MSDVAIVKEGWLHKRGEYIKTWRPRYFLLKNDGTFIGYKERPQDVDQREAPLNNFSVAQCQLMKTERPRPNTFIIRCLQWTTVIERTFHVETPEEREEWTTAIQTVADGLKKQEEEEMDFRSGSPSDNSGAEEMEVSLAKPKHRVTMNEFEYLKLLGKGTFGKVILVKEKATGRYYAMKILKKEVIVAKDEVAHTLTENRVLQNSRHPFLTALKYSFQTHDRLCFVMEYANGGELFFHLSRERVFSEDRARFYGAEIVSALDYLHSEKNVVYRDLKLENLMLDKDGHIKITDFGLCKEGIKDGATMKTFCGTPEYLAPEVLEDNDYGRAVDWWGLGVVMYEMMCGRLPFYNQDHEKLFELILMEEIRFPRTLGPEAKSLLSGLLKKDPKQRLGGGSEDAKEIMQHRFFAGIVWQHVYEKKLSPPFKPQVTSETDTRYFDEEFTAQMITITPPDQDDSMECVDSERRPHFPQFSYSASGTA
Sequence of UniProt Q9NYF8 (Q9NYF8 whole entry, looked up): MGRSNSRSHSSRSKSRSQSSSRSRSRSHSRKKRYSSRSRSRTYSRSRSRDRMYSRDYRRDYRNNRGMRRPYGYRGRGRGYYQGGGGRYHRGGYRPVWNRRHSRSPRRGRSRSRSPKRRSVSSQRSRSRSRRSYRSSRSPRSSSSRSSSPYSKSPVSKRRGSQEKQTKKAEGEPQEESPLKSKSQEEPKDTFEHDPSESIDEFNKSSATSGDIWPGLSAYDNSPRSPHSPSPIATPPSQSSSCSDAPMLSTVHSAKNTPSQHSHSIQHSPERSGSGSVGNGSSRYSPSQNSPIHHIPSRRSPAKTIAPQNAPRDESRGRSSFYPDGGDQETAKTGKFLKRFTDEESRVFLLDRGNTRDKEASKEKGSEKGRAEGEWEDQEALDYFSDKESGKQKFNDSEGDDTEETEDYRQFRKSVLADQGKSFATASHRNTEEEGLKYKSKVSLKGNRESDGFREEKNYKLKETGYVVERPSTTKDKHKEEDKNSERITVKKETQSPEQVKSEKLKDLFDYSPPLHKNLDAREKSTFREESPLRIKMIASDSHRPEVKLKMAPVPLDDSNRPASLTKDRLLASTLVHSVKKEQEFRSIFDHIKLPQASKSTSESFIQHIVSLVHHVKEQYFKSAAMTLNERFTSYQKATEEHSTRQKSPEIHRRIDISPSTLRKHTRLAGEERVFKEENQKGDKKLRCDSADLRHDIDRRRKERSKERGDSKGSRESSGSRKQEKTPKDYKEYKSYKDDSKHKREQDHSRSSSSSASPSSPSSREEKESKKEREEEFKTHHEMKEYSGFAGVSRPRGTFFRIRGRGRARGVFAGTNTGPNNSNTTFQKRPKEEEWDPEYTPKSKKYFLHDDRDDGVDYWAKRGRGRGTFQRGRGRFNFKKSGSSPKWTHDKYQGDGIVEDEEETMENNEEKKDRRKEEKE
Sequence of UniProt P17544 (P17544 whole entry, looked up): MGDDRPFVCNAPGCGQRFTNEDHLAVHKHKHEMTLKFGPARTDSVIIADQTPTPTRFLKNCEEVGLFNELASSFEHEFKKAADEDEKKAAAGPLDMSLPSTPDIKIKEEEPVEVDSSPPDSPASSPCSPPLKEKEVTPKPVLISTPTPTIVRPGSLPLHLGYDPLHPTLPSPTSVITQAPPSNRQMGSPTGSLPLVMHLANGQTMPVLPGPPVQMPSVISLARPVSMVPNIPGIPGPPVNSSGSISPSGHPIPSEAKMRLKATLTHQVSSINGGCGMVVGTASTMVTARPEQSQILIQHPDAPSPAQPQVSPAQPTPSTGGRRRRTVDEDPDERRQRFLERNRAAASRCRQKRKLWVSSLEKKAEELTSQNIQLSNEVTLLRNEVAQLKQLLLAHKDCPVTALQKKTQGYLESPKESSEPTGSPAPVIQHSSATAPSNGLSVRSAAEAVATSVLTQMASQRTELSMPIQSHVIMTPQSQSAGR
Sequence of UniProt Q6QNY0 (Q6QNY0 whole entry, looked up): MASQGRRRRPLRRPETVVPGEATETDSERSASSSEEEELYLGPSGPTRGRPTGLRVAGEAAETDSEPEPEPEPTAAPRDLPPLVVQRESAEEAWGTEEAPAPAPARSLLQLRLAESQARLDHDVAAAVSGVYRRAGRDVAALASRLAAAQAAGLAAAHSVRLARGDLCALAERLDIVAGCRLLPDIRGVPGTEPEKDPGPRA

log2 fold change, inactive:
AARSD1 isoform 3 (UniProt Q9BTE6) 0.05
ALDH6A1 (UniProt Q02252) 0.067
ATP6V1H (UniProt Q9UI12) -0.055
ALG5 (UniProt Q9Y673) -0.008
ARHGAP1 (UniProt Q07960) -0.039
BMP2K (UniProt Q9NSY1) 0.079
AHCYL1 (UniProt O43865) 0.083
ANKZF1 (UniProt Q9H8Y5) 0.142
AIP (UniProt O00170) 0.035
ATP23 (UniProt Q9Y6H3) 0.021
BRD4 (UniProt O60885) -0.151
BCCIP (UniProt Q9P287) -0.024
BTBD6 (UniProt Q96KE9) 0.407
ABCB6 (UniProt Q9NP58) 0.017
ATAD3B (UniProt Q5T9A4) -0.027
BCL9L (UniProt Q86UU0) 0.01
AP2A2 isoform 2 (UniProt O94973) 0.007
ADK (UniProt P55263) 0.293
AKR1C2 (UniProt P52895) 0.07
BCLAF1 (UniProt Q9NYF8) 0.036
ACO2 (UniProt Q99798) 0.049
ALDH2 (UniProt P05091) -0.009
ATF7 isoform 6 (UniProt P17544) -0.011
AMD1 (UniProt P17707) 0.078
ARFIP1 (UniProt P53367) 0.217
AKT1 (UniProt P31749) 0.095
ABCA4 (UniProt P78363) 0.191
BLOC1S3 (UniProt Q6QNY0) 0.027
ARL2BP (UniProt Q9Y2Y0) -0.048
AGPS (UniProt O00116) 0.046
AMFR (UniProt Q9UKV5) 0.116
AGPAT1 (UniProt Q99943) 0.04
BOP1 (UniProt Q14137) -0.003
AKAP8L (UniProt Q9ULX6) 0.001
ATP2A3 isoform 2 (UniProt Q93084) -0.002
ATAD1 (UniProt Q8NBU5) 0.037

compound: C/C(=N\NC(=O)C1=CC(=CC=C1)S(=O)(=O)N2CCOCC2)/C3=C(C=CC(=C3)Cl)O; assay: as above
In short: as §1

log2 fold change, active:
AARSD1 isoform 3 (UniProt Q9BTE6) -0.736
BTBD6 (UniProt Q96KE9) -0.706

log2 fold change, inactive:
ALDH6A1 (UniProt Q02252) -0.02
ATP6V1H (UniProt Q9UI12) 0.015
ALG5 (UniProt Q9Y673) 0.014
ARHGAP1 (UniProt Q07960) 0.014
BMP2K (UniProt Q9NSY1) -0.16
AHCYL1 (UniProt O43865) -0.032
ANKZF1 (UniProt Q9H8Y5) 0.032
AIP (UniProt O00170) 0.096
ATP23 (UniProt Q9Y6H3) -0.079
BRD4 (UniProt O60885) 0.078
BCCIP (UniProt Q9P287) 0.045
ABCB6 (UniProt Q9NP58) 0.045
ATAD3B (UniProt Q5T9A4) -0.018
BCL9L (UniProt Q86UU0) -0.256
AP2A2 isoform 2 (UniProt O94973) 0.014
ADK (UniProt P55263) -0.034
AKR1C2 (UniProt P52895) 0.014
BCLAF1 (UniProt Q9NYF8) 0.075
ACO2 (UniProt Q99798) 0.008
ALDH2 (UniProt P05091) 0.121
ATF7 isoform 6 (UniProt P17544) -0.148
AMD1 (UniProt P17707) -0.004
ARFIP1 (UniProt P53367) -0.121
AKT1 (UniProt P31749) 0.034
ABCA4 (UniProt P78363) -0.367
BLOC1S3 (UniProt Q6QNY0) -0.009
ARL2BP (UniProt Q9Y2Y0) 0.014
AGPS (UniProt O00116) 0.055
AMFR (UniProt Q9UKV5) 0
AGPAT1 (UniProt Q99943) -0.004
BOP1 (UniProt Q14137) 0.038
AKAP8L (UniProt Q9ULX6) 0.085
ATP2A3 isoform 2 (UniProt Q93084) -0.002
ATAD1 (UniProt Q8NBU5) 0.036
